In PubChem BioAssay:
Calls of active or inactive are those of the source. Unless noted, the rule behind the calls is not given here.

What was measured:
[1] = resazurin metabolic signal in HepG2 cells – cell-based, resazurin fluorescence, 24 h, PK04 Diversity Set, profiling panel (AID 1172); details: HepG2 viability, higher = more signal; note: test concentration not given here
[2] = budding yeast growth changes without added modifier – OD600, strain BY4716, 24 h, basal condition, primary screen (AID 1173); details: S. cerevisiae BY4716 growth, OD600, 24 h; higher = more signal, called active from +8 up or from −8 down
[3] = viability profiling in MM1S myeloma cells – cell-based, resazurin fluorescence, basal, 24 h, PK04 Diversity Set, profiling panel (AID 1174); details: higher = more signal, called active from +8 up or from −8 down;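 note: MM1S multiple myeloma cell line; test concentration not given here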
[4] = molecular target: Dihydroorotate dehydrogenase (quinone), mitochondrial (Plasmodium falciparum (isolate 3D7)) (UniProt Q08210); assay: inhibition of P. falciparum DHODH – biochemical, C-terminal His tag, absorbance 600 nm, primary screen (AID 1175); details: PfDHODH enzyme, DCIP absorbance 600 nm; higher = more signal, called active from +8 up or from −8 down;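 note: recombinant parasite enzyme with a five histidine tag at its C terminus; test concentration not given here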
Dihydroorotate dehydrogenase (quinone), mitochondrial (Plasmodium falciparum (isolate 3D7)), sequence (Q08210 whole entry, looked up): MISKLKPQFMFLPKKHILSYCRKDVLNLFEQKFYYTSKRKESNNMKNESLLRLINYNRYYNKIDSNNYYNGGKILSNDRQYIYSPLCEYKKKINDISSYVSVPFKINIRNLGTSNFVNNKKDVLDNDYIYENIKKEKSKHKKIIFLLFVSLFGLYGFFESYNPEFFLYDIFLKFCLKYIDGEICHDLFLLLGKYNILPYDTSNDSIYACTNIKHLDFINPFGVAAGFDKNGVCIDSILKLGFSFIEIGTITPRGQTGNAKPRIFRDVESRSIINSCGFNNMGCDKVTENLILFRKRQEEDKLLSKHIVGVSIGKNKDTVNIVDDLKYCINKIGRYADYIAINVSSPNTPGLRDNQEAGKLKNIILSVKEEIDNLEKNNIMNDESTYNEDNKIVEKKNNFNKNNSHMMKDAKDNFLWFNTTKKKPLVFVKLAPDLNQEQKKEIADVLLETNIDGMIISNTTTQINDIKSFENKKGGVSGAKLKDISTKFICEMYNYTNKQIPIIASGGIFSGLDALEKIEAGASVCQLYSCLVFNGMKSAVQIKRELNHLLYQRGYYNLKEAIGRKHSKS

[5] = inhibition of PAO1 biofilm formation – strain PAO1, LB-PBS medium, absorbance 600 nm, primary screen (AID 1176); note: test concentration not given here; details: P. aeruginosa PAO1 growth/biofilm, A600, 12 h; higher = more signal
[6] = growth modulation of vineyard yeast isolate – strain RM11-1a, OD600, basal, 24 h, primary screen (AID 1177);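 note: cultures grown under basal conditions with no added stressor; test concentration not given here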; details: S. cerevisiae RM11-1a growth, OD600, 24 h; higher = more signal, called active from +8 up or from −8 down
[7] = growth of efflux-deficient E. coli DRC39 – strain DRC39, OD650, 24 h, E. coli filamentation inducers, primary screen (AID 1178);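 note: growth measured as culture turbidity by optical density at 650 nm; test concentration not given here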; details: E. coli DRC39 acrAB, higher = more signal, called active from +8 up or from −8 down
[8] = growth of efflux-deficient E. coli DRC39 – strain DRC39, OD650, 48 h, E. coli filamentation inducers, primary screen (AID 1179);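 note: screen aims at cell division blockers that make cells filament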; details: E. coli DRC39 delta-acrAB growth, higher = more signal, called active from +8 up or from −8 down
[9] = viability profiling in RPMI8226 myeloma cells – cell-based, resazurin fluorescence, basal, 24 h, PK04 Diversity Set, profiling panel (AID 1180); details: higher = more signal;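 note: RPMI8826 multiple myeloma cell line at 5000 cells per well; test concentration not given here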
[10] = molecular target: E3 ubiquitin-protein ligase XIAP (Homo sapiens) (UniProt P98170); assay: small molecules binding XIAP protein – biophysical, small-molecule microarray, fluorescence 635 nm, primary screen (AID 1181); details: higher = more signal;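 note: score merges 667 nm emission and signal to noise over triplicate slides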
E3 ubiquitin-protein ligase XIAP (Homo sapiens), sequence (P98170 whole entry, looked up): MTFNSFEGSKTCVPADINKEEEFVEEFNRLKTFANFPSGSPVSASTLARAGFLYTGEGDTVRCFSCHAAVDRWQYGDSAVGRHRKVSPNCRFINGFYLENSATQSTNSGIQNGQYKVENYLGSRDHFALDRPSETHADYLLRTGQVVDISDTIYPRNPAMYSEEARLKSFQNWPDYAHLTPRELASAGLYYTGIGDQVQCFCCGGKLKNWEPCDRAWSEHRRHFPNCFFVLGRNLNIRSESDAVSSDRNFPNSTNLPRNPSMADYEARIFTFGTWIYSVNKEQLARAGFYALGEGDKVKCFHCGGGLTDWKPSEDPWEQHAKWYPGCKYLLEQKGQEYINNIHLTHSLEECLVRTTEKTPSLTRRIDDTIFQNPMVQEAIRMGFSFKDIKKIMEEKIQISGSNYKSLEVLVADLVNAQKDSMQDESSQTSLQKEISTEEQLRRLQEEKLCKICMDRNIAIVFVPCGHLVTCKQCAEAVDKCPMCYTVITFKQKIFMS

Row | SMILES | z-score [1] | z-score [2] | z-score [3] | composite z-score [4] | z-score [5] | z-score [6] | z-score [7] | z-score [8] | z-score [9] | composite z-score [10]
1 | O=C1c2ccccc2[C@@]2(Cc3ccccc3N(CCN3CCOCC3)C2=O)[C@H](c2ccc(CO)cc2)N1Cc1ccccc1 | -0.864 | -0.187 (inactive) | 0.757 (inactive) | -4.94 (inactive) | 0.168 (inactive) | 0.167 (inactive) | 0.839 (inactive) | 1.61 (inactive) | 0.386 | -0.278
2 | CC(C)C(=C=CC[C@@H](O)c1ccccc1OCCO)CCO | 0.61 | -13 (active) | 0.11 (inactive) | -5.28 (inactive) | -0.0828 (inactive) | 0.413 (inactive) | 0.272 (inactive) | 0.123 (inactive) | 1.28 | -0.318
3 | CN(C)C(=O)[C@@]1(Cc2ccccc2)N=C(c2ccc(OCCCO)cc2)O[C@H]1c1ccccc1N=[N+]=[N-] | -0.697 | -1.27 (inactive) | -3.56 (inactive) | 0.2 (inactive) | 0.0533 (inactive) | -0.0844 (inactive) | 0.754 (inactive) | 0.579 (inactive) | -5.06 | 0.15
4 | CCCCCN1CC=CC23O[C@@H]4/C=C\CCCOC(=O)C4[C@H]2C(=O)N(CCCO)[C@@H]3C1=O (stereo not given in full) | 1.15 | -1.26 (inactive) | 1.21 (inactive) | -1.37 (inactive) | 0.661 (inactive) | -1.32 (inactive) | 0.581 (inactive) | 0.025 (inactive) | 1.72 | 0.239
5 | CS(=O)(=O)CCOC(=O)C1=CC(CCCO)=CC(c2ccc(CN3CCCC3)cc2)N(Cc2cc3c(cc2Br)OCO3)C=C1C(=O)OCCS(C)(=O)=O (stereo not given) | 0.0305 | -3.3 (inactive) | 0.56 (inactive) | -4.55 (inactive) | -0.66 (inactive) | 0.526 (inactive) | 0.549 (inactive) | 0.325 (inactive) | 1.31 | -0.0773
6 | CN(C)CCCNC(=O)[C@@]1(c2ccc([N+](=O)[O-])cc2)CC(=O)N(C2CCCCC2)[C@@H]1c1ccc(CO)cc1I | -6.5 | -11.7 (active) | -9.1 (active) | -1.19 (inactive) | 0.0714 (inactive) | 0.344 (inactive) | 0.725 (inactive) | -1.28 (inactive) | -6.61 | 0.125
7 | COC(=O)[C@@]1(Cc2ccc(OC)cc2)[C@H]2c3cc(C(=O)N4CCCC4)n(Cc4ccccc4)c3C[C@H]2CN1C(=O)c1ccccc1 | -2.62 | 1.04 (inactive) | -0.912 (inactive) | -0.264 (inactive) | 0.219 (inactive) | 0.479 (inactive) | -0.559 (inactive) | 0.0434 (inactive) | -3.16 | -0.065
8 | CC(C)(C)OC(=O)CC[C@@]1(C(=O)NCCN2CCOCC2)N=C(c2ccc(OCCCO)cc2)O[C@@H]1c1ccccc1N=[N+]=[N-] | -0.583 | -0.643 (inactive) | -1.76 (inactive) | -0.462 (inactive) | 0.41 (inactive) | 0.0002 (inactive) | -0.0723 (inactive) | -0.169 (inactive) | -0.601 | 0.0877
9 | CN1C(=O)C2C=CC(C(O)C3CC=CCC3)N(NC(=O)OC(C)(C)C)C2C1=O (stereo not given) | -1.53 | -0.0428 (inactive) | -0.784 (inactive) | 0.123 (inactive) | 0.503 (inactive) | -0.0874 (inactive) | -0.791 (inactive) | -0.688 (inactive) | -1 | 0.579
10 | C=CC[C@]1(C(=O)N2CCCCC2)N=C(c2ccc(OCCCO)cc2)O[C@H]1c1ccccc1 | 1.77 | -2.06 (inactive) | 0.91 (inactive) | -0.309 (inactive) | -0.481 (inactive) | 0.646 (inactive) | 0.825 (inactive) | -0.189 (inactive) | 1.93 | -0.0563
11 | C=C(CCCC)C(=O)CC[C@@H](OC(=O)c1cccnc1)c1ccc(CO)o1 | 0.154 | -0.594 (inactive) | -0.16 (inactive) | -1.05 (inactive) | 0.555 (inactive) | 0.0671 (inactive) | 0.186 (inactive) | -0.0608 (inactive) | 0.0739 | 0.0256
12 | CCOC(=O)C[C@H]1[C@H](OC(=O)Cc2ccc3c(c2)OCO3)[C@@H](NC(=O)c2ccc(-c3ccccc3)cc2)c2cc(OCCCO)ccc2N1C(=O)Cc1ccc(OC)cc1 | 0.366 | -1.02 (inactive) | 0.322 (inactive) | -1.32 (inactive) | -0.0178 (inactive) | -1.82 (inactive) | 0.261 (inactive) | 0.877 (inactive) | 0.489 | 0.179
13 | O=C(NCc1ccccc1)[C@@H]1c2ccccc2C(=O)N(CC23CC4CC(CC(C4)C2)C3)[C@H]1c1ccc(CO)cc1 | -0.511 | -0.092 (inactive) | -1.12 (inactive) | -0.139 (inactive) | -0.245 (inactive) | 0.0739 (inactive) | -0.142 (inactive) | -0.179 (inactive) | -0.195 | 0.0623
14 | CCOC(=O)[C@H]1C/C=C/C[C@H](C(=O)OCC)C(=O)O[C@H]2[C@@H](OC)O[C@H](CO)[C@@H](OC(=O)Nc3cccc(F)c3)[C@@H]2OC1=O | -5.49 | -0.218 (inactive) | -9.05 (active) | -0.0103 (inactive) | 1.74 (inactive) | 1.84 (inactive) | 0.675 (inactive) | 1.23 (inactive) | -7.34 | 0.125
15 | C=CC[C@]12N=C(c3ccc(OCCCO)cc3)O[C@H]1c1ccccc1N(Cc1ccccc1)C2=O | -0.882 | 0.143 (inactive) | -3.28 (inactive) | 0.648 (inactive) | 0.603 (inactive) | 0.492 (inactive) | -0.0819 (inactive) | 0.328 (inactive) | -2.3 | -0.122
16 | NC(=O)[C@@H]1[C@H]2C(=O)O[C@H](c3ccccc3)[C@H](c3ccccc3)N2[C@H](c2ccc(O)cc2)[C@@]12C(=O)Nc1ccc(C#CC3(O)CCCCCC3)cc12 | -0.0265 | -1.32 (inactive) | 0.475 (inactive) | -0.387 (inactive) | 0.654 (inactive) | 0.591 (inactive) | -0.84 (inactive) | -0.184 (inactive) | -0.49 | -0.113
17 | CN(C)CCCC[C@@H]1NC(=O)[C@H]2C[C@@H](C(=O)NCCCCCNC(=O)CS)[C@@H](c3cccc(OCCO)c3)N2C1=O | 0.373 | -0.646 (inactive) | -0.212 (inactive) | -0.286 (inactive) | 0.643 (inactive) | -0.569 (inactive) | -0.197 (inactive) | -0.32 (inactive) | -0.421 | -0.244
18 | [N-]=[N+]=NCc1ccccc1[C@@H]1OC(c2ccc(OCCCO)cc2)=N[C@]1(CCS(=O)(=O)c1ccccc1)C(=O)NCc1ccccc1 | 0.239 | 0.743 (inactive) | -0.304 (inactive) | 0.59 (inactive) | 0.882 (inactive) | 0.797 (inactive) | 0.198 (inactive) | -0.678 (inactive) | 0.144 | 0.194
19 | O=C1O[C@@H](c2ccccc2)[C@@H](c2ccccc2)N2[C@@H](c3ccc(OCCO)cc3)[C@]3(C(=O)Nc4ccccc43)[C@@H](C(=O)NC[C@H](O)c3ccccc3)[C@H]12 | 0.665 | 1.33 (inactive) | 0.251 (inactive) | -0.854 (inactive) | 2.44 (inactive) | 1.84 (inactive) | 0.0225 (inactive) | -0.348 (inactive) | -0.0509 | -0.117
20 | [N-]=[N+]=NCc1ccccc1[C@@H]1OC(c2ccc(OCCCO)cc2)=N[C@]1(CCS(=O)(=O)c1ccccc1)C(=O)NCCN1CCOCC1 | -1.13 | -0.276 (inactive) | -0.346 (inactive) | 0.328 (inactive) | 0.286 (inactive) | 0.935 (inactive) | 0.239 (inactive) | 0.564 (inactive) | -0.185 | 0.703
21 | Cc1ccc(S[C@]2(C(=O)NC(C)C)CC(=O)N(Cc3ccccc3Cl)[C@@H]2c2ccc(CO)cc2I)cc1 | 0.36 | -3.93 (inactive) | -2.83 (inactive) | -0.766 (inactive) | 0.723 (inactive) | -1.89 (inactive) | 0.0051 (inactive) | -0.465 (inactive) | -2.24 | -0.074
22 | Cc1ccc(S[C@]2(C(=O)NC3CC3)CC(=O)N(C3Cc4ccccc4C3)[C@@H]2c2ccc(CO)cc2)cc1 | -0.122 | -0.612 (inactive) | 0.0142 (inactive) | -1.85 (inactive) | 0.472 (inactive) | -1.52 (inactive) | 0.851 (inactive) | 1.26 (inactive) | 0.0919 | -0.162
23 | CC(C)C[C@@H]1NC(=O)[C@@H]2C[C@H](C(=O)NCCCCCN)[C@H](c3cccc(OCCO)c3)N2C1=O | -0.573 | -1.22 (inactive) | 0.522 (inactive) | -1.78 (inactive) | 0.792 (inactive) | -2.75 (inactive) | 1.06 (inactive) | 1.75 (inactive) | 0.465 | 0.0337
24 | COC(=O)[C@@]1(Cc2ccccc2)[C@H]2c3cc(C(=O)N4CCCC4)n(CC4CC4)c3C[C@H]2CN1C(=O)c1ccccc1 | -1.34 | 1.38 (inactive) | -1.75 (inactive) | -0.0475 (inactive) | 0.936 (inactive) | 1.25 (inactive) | -0.889 (inactive) | -1.44 (inactive) | -2.27 | 0.637
25 | O=C1OCCC/C=C\[C@H]2OC34C=CCN(Cn5nnc6ccccc65)C(=O)[C@H]3N(CCCCCCO)C(=O)[C@@H]4C12 (stereo not given in full) | 1.14 | -1.45 (inactive) | 0.651 (inactive) | -0.332 (inactive) | 1.07 (inactive) | -1.16 (inactive) | 1.09 (inactive) | 1.18 (inactive) | 0.598 | -0.203
26 | COC(=O)[C@@]1(Cc2ccc(F)cc2)[C@H]2c3cc(C(=O)N4CCCC4)n(Cc4ccc(C)o4)c3C[C@H]2CN1C(=O)c1ccccc1 | -0.814 | 0.707 (inactive) | -6.17 (inactive) | -1.04 (inactive) | -0.595 (inactive) | 0.544 (inactive) | -0.201 (inactive) | 0.548 (inactive) | -5.35 | 0.0623
